Results published in PubChem BioAssay (NCI).
The panel holds about 83,000 compounds, 20% with a hit somewhere; the sample as a whole holds those more often.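 Interpretation: 100, growth as untreated; towards 0, rising growth inhibition; 0, no net growth; 0 to -100, cell death. Compounds scoring below 10 were considered active.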 Active and inactive are the calls of the source.

tested on: MALME-3M melanoma; assay: NCI-60 one-dose screen, 48 h (100 = growth as untreated, 0 = no growth, -100 = all killed); details: 10 µM unless noted

| SMILES | growth |
| --- | --- |
| COC(=O)c1oc2c(C(=O)/C=C/c3ccc(OC)cc3)c(OCCN3CCOCC3)ccc2c1C | -14.1% (active) |
| CN(C)c1ccc(/C=N/n2c(-c3cc(F)c(Cl)cc3Cl)nn(CN3CCOCC3)c2=S)cc1 | 87.6% (inactive) |
| CS(=O)(=O)OCC(COS(C)(=O)=O)C(c1ccccc1)c1ccccc1 | 99.7% (inactive) |
| Nc1ncnc2c1c(C(F)(F)F)cn2[C@@H]1O[C@H](CO)[C@@H](O)[C@H]1O | -16.9% (active) |
| Cc1nccc2c3ccc(OCc4cn(Cc5ccc(Br)cc5)nn4)cc3n(CCCc3ccccc3)c12 | 92.9% (inactive) |
| [2H]c1nc(Nc2ncc(F)c(-c3cc(F)c4nc(C)n(C(C)C)c4c3)n2)c([2H])c([2H])c1CN1CCN(CC)CC1 | 85.9% (inactive) |
| COc1cc(/C=C2/Oc3cc4occc4c(OC)c3C2=O)ccc1OCC(=O)Nc1ccncc1 | 110% (inactive) |
| COc1ccc2c(c1)OC(N)=C(C#N)C2c1ccc(F)cc1 (stereo unspecified) | 61.6% (inactive) |
| CCCCCCCCCCCCCCCCNc1ccccc1 | 114% (inactive) |
| O=C(Nc1ccc(-n2ccc3c(NC(=O)c4ccccc4)ncnc32)cc1)c1cccc(C(F)(F)F)c1 | 77.3% (inactive) |
| COc1ccc(/C(Cl)=N/N=C(\Cl)c2cc(OC)c(OC)c(OC)c2)cc1OC(C)=O | 93.6% (inactive) |
| O=C1C(Cl)=C(Nc2ccccc2)C(=O)C(Cl)=C1Nc1ccccc1 | 119% (inactive) |
| O=C(Nc1ccc(-n2cc(-c3ccncc3)c(-c3ccc(O)c(Cl)c3)n2)cc1)c1cc(C(F)(F)F)cc(C(F)(F)F)c1 | 77.7% (inactive) |
| CCn1c(C)nc([N+](=O)[O-])c1Sc1nc(N)nc2nc[nH]c12 | 53.2% (inactive) |
| Cc1cn(C2CC(N=[N+]=[N-])C(COP(=O)(O)OP(=O)(O)OP(=O)(O)O)O2)c(=O)[nH]c1=O (stereo unspecified) | 87.9% (inactive) |
| COc1cc(/C=C\c2cc(/C=C\c3ccc(O)c(OC)c3)n(C(=O)CNc3ccccc3OC)n2)ccc1O | 47.9% (inactive) |
| COc1ccc(Cl)cc1NC(=O)c1cc2c([nH]1)-c1nc(NC(=O)C(C)C)sc1CC2 | 104% (inactive) |
| O=C(/C=C/c1ccco1)c1cccc(Nc2nc(Nc3ccccc3)nc(Nc3ccccc3)n2)c1 | 110% (inactive) |
| O=C(Nc1ccc(-n2ccc3c(NC(=O)c4ccccc4)ncnc32)cc1)Nc1ccc(Cl)c(C(F)(F)F)c1 | 15% (inactive) |

| SMILES | growth |
| --- | --- |
| CN(C)CCCOc1c(Br)cc(/C=C/C(=O)N(C)CCc2cc(Br)c(OCCCN(C)C)c(Br)c2)cc1Br | -62.4% (active) |
| C=C(C)[C@@H]1C/C=C(\COC(=O)[C@H](OC(C)=O)C(NC(=O)c2ccccc2)c2ccccc2)CC[C@H]2O[C@]2(C)CC/C=C(\C)CC1 (stereo partly specified) | 86.3% [5 µM] (inactive) |
| COc1ccc(Cl)cc1NC(=O)c1cc2c([nH]1)-c1nc(NC(=O)C(C)(C)C)sc1CC2 | 74.1% (inactive) |
| CC1CCC(C(C)C)C(NN)C1 (stereo unspecified) | 112% (inactive) |
| Cl[C@@H]1CCO[C@H](c2cc3ccccc3c3ccccc23)C1 | 106% (inactive) |
| C[C@]12CC[C@@H]3c4ccc(O)c(N)c4CC[C@H]3[C@@H]1CC[C@@H]2O | 129% (inactive) |
| COc1ccc(/C=C/C(=O)c2ccc(-n3cc(CN4CCN(c5cc6c(cc5F)c(=O)c(C(=O)O)cn6C5CC5)CC4)nn3)cc2)cc1OC | 57.5% (inactive) |
| COc1ccc(-c2nn(-c3ccc(NC(=O)c4ccc(Cl)c(C(F)(F)F)c4)cc3)cc2-c2ccncc2)cc1Cl | 6.68% (active) |
| O=C(O)c1cc2ccccc2cc1Nc1ccccc1 | 111% (inactive) |
| COc1ccc(Cn2cc3c(c2-c2cc(OC)c(OC)c(OC)c2)CCc2c(CO)noc2-3)cc1 | 94.8% (inactive) |
| COc1cc(C(=O)N2CCN(C(=O)c3cc(OC)c(OCc4ccccc4)cc3N)CC2)c(N)cc1OCc1ccccc1 | 91.1% (inactive) |
| Nc1ccc(S(=O)(=O)Nc2ccnn2-c2ccccc2)cc1 | 103% (inactive) |
| COc1ccc(-c2nnc(SCC(=O)Nc3ccc(C(=O)/C=C/c4ccccc4)cc3)o2)cc1OC | 104% (inactive) |
| CCC(N)(C(=O)O)c1ccc(F)cc1 (stereo unspecified) | 112% (inactive) |
| COc1ccc(-c2c(C#N)cnc(N)c2-c2nc3cc(C)c(C)cc3[nH]2)cc1 | 45.9% (inactive) |
| CC(C)(C)NCC(O)COc1c(Br)c(Br)c(Br)c2c1OC(C)(C)C2 (stereo unspecified) | -82.8% (active) |
| O=C1/C(=C/c2cccc3cnccc23)Cc2cc(F)ccc21 | 97.9% (inactive) |
| COC(OC)C1(c2ccccc2)NC(=O)NC1=O (stereo unspecified) | 112% (inactive) |
| c1cncc(-c2nc3ccccc3[nH]2)c1 | 109% (inactive) |

tested on: MDA-MB-231 breast; assay: as above; details: 10 µM unless noted

| SMILES | growth |
| --- | --- |
| COC(=O)c1oc2c(C(=O)/C=C/c3ccc(OC)cc3)c(OCCN3CCOCC3)ccc2c1C | 3.21% (active) |
| CN(C)c1ccc(/C=N/n2c(-c3cc(F)c(Cl)cc3Cl)nn(CN3CCOCC3)c2=S)cc1 | 99.8% (inactive) |
| CS(=O)(=O)OCC(COS(C)(=O)=O)C(c1ccccc1)c1ccccc1 | 96.5% (inactive) |
| Nc1ncnc2c1c(C(F)(F)F)cn2[C@@H]1O[C@H](CO)[C@@H](O)[C@H]1O | 15.7% (inactive) |
| Cc1nccc2c3ccc(OCc4cn(Cc5ccc(Br)cc5)nn4)cc3n(CCCc3ccccc3)c12 | 79.3% (inactive) |
| [2H]c1nc(Nc2ncc(F)c(-c3cc(F)c4nc(C)n(C(C)C)c4c3)n2)c([2H])c([2H])c1CN1CCN(CC)CC1 | 55.5% (inactive) |
| COc1cc(/C=C2/Oc3cc4occc4c(OC)c3C2=O)ccc1OCC(=O)Nc1ccncc1 | 89.9% (inactive) |
| COc1ccc2c(c1)OC(N)=C(C#N)C2c1ccc(F)cc1 (stereo unspecified) | 56.7% (inactive) |
| CCCCCCCCCCCCCCCCNc1ccccc1 | 104% (inactive) |
| O=C(Nc1ccc(-n2ccc3c(NC(=O)c4ccccc4)ncnc32)cc1)c1cccc(C(F)(F)F)c1 | 51.5% (inactive) |
| COc1ccc(/C(Cl)=N/N=C(\Cl)c2cc(OC)c(OC)c(OC)c2)cc1OC(C)=O | 97.8% (inactive) |
| O=C1C(Cl)=C(Nc2ccccc2)C(=O)C(Cl)=C1Nc1ccccc1 | 121% (inactive) |
| O=C(Nc1ccc(-n2cc(-c3ccncc3)c(-c3ccc(O)c(Cl)c3)n2)cc1)c1cc(C(F)(F)F)cc(C(F)(F)F)c1 | 21.3% (inactive) |
| CCn1c(C)nc([N+](=O)[O-])c1Sc1nc(N)nc2nc[nH]c12 | 42.3% (inactive) |
| Cc1cn(C2CC(N=[N+]=[N-])C(COP(=O)(O)OP(=O)(O)OP(=O)(O)O)O2)c(=O)[nH]c1=O (stereo unspecified) | 118% (inactive) |
| COc1cc(/C=C\c2cc(/C=C\c3ccc(O)c(OC)c3)n(C(=O)CNc3ccccc3OC)n2)ccc1O | 87% (inactive) |
| COc1ccc(Cl)cc1NC(=O)c1cc2c([nH]1)-c1nc(NC(=O)C(C)C)sc1CC2 | 113% (inactive) |
| O=C(/C=C/c1ccco1)c1cccc(Nc2nc(Nc3ccccc3)nc(Nc3ccccc3)n2)c1 | 67.9% (inactive) |
| O=C(Nc1ccc(-n2ccc3c(NC(=O)c4ccccc4)ncnc32)cc1)Nc1ccc(Cl)c(C(F)(F)F)c1 | 12% (inactive) |

| SMILES | growth |
| --- | --- |
| CN(C)CCCOc1c(Br)cc(/C=C/C(=O)N(C)CCc2cc(Br)c(OCCCN(C)C)c(Br)c2)cc1Br | 23.7% (inactive) |
| C=C(C)[C@@H]1C/C=C(\COC(=O)[C@H](OC(C)=O)C(NC(=O)c2ccccc2)c2ccccc2)CC[C@H]2O[C@]2(C)CC/C=C(\C)CC1 (stereo partly specified) | 65.2% [5 µM] (inactive) |
| COc1ccc(Cl)cc1NC(=O)c1cc2c([nH]1)-c1nc(NC(=O)C(C)(C)C)sc1CC2 | 33.1% (inactive) |
| CC1CCC(C(C)C)C(NN)C1 (stereo unspecified) | 108% (inactive) |
| Cl[C@@H]1CCO[C@H](c2cc3ccccc3c3ccccc23)C1 | 90.2% (inactive) |
| C[C@]12CC[C@@H]3c4ccc(O)c(N)c4CC[C@H]3[C@@H]1CC[C@@H]2O | 115% (inactive) |
| COc1ccc(/C=C/C(=O)c2ccc(-n3cc(CN4CCN(c5cc6c(cc5F)c(=O)c(C(=O)O)cn6C5CC5)CC4)nn3)cc2)cc1OC | 55.4% (inactive) |
| COc1ccc(-c2nn(-c3ccc(NC(=O)c4ccc(Cl)c(C(F)(F)F)c4)cc3)cc2-c2ccncc2)cc1Cl | -29.6% (active) |
| O=C(O)c1cc2ccccc2cc1Nc1ccccc1 | 96.2% (inactive) |
| COc1ccc(Cn2cc3c(c2-c2cc(OC)c(OC)c(OC)c2)CCc2c(CO)noc2-3)cc1 | 18% (inactive) |
| COc1cc(C(=O)N2CCN(C(=O)c3cc(OC)c(OCc4ccccc4)cc3N)CC2)c(N)cc1OCc1ccccc1 | 94.7% (inactive) |
| Nc1ccc(S(=O)(=O)Nc2ccnn2-c2ccccc2)cc1 | 102% (inactive) |
| COc1ccc(-c2nnc(SCC(=O)Nc3ccc(C(=O)/C=C/c4ccccc4)cc3)o2)cc1OC | 106% (inactive) |
| CCC(N)(C(=O)O)c1ccc(F)cc1 (stereo unspecified) | 110% (inactive) |
| COc1ccc(-c2c(C#N)cnc(N)c2-c2nc3cc(C)c(C)cc3[nH]2)cc1 | 53.4% (inactive) |
| CC(C)(C)NCC(O)COc1c(Br)c(Br)c(Br)c2c1OC(C)(C)C2 (stereo unspecified) | -65.6% (active) |
| O=C1/C(=C/c2cccc3cnccc23)Cc2cc(F)ccc21 | 93.4% (inactive) |
| COC(OC)C1(c2ccccc2)NC(=O)NC1=O (stereo unspecified) | 112% (inactive) |
| c1cncc(-c2nc3ccccc3[nH]2)c1 | 83.4% (inactive) |
